# Source: the supplement of paper PMC8728848
# The full list was thinned out, with the strongest signals kept by preference.
# B1: Arath Fbox (Arabidopsis thaliana), NP_178341.1 (protein)
# chain: EFTWGRKRRVKSESSPFDSFPEDCISYIISFTNPRDACVAATVSKTFESTVKSDIIWEKFLPADYESLIPPSRVFSSKKELYFSLCNDPVLFDDDKKSVWLEKASGKRCLMLSAMNLSIIWGDNPQYWQWIPIPESRFEKVAKLRDVCWFEIRGRTNTRVLSPRTRYSAYIVFKGVDKCYGFQNVAIEAAVGVVGQEPSRRLICFSEAIRRGRRNVVKPKQREDGWMEIELGEFFNDGGIMDNDEIEMSALETKQLNRKCGLIIQGIEIRPAKILAAAAASFLEQKLISEEDLNSAVDHHHHHH
# What was measured:
# Test in all cases: glycan array binding signal (z-score within array); higher = stronger binding
# Conditions in all cases: glycan notation: IUPAC condensed, linker removed
# [1] = biological target: Gal3S(b1-4)Glc
# How it was run: (§1)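 Glycan array binding is given as a within-array Z-score, which can be read as non-binding when negative. The arrays, 3228 of them, came from the Consortium for Functional Glycomics database and were retained only where the protein sequence was available. Z-scores were averaged across arrays of the same protein sequence at different concentrations or buffers and across linkers.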
# [2] = biological target: Gal3S(b1-4)[Fuc(a1-3)]GlcNAc6S
# How it was run: as §1
# [3] = biological target: GalNAc(b1-3)Gal(a1-4)Gal(b1-4)GlcNAc(b1-3)Gal(b1-4)Glc
# How it was run: as §1
# [4] = biological target: GalNAc(b1-4)Gal(b1-4)Glc
# How it was run: as §1
# [5] = biological target: GlcNAc(b1-2)Man(a1-3)[GlcNAc(b1-2)Man(a1-6)]Man(b1-4)GlcNAc(b1-4)[Fuc(a1-6)]GlcNAc
# How it was run: as §1
# [6] = biological target: GlcNAc(b1-2)[GlcNAc(b1-6)]Man(a1-6)[GlcNAc(b1-2)Man(a1-3)]Man(b1-4)GlcNAc(b1-4)GlcNAc
# How it was run: as §1
# [7] = biological target: GlcNAc(b1-3)Gal(b1-4)GlcNAc(b1-2)[GlcNAc(b1-3)Gal(b1-4)GlcNAc(b1-6)]Man(a1-6)[GlcNAc(b1-3)Gal(b1-4)GlcNAc(b1-2)Man(a1-3)]Man(b1-4)GlcNAc(b1-4)GlcNAc
# How it was run: as §1
# [8] = biological target: GlcNAc(b1-3)Gal(b1-4)GlcNAc(b1-3)Gal(b1-4)GlcNAc(b1-3)GalNAc
# How it was run: as §1
# [9] = biological target: Man(a1-3)[Man(a1-6)]Man(b1-4)GlcNAc(b1-4)GlcNAc
# How it was run: as §1
# [10] = biological target: Man(a1-3)[Man(a1-6)]Man(b1-4)GlcNAc(b1-4)[Fuc(a1-6)]GlcNAc
# How it was run: as §1
# [11] = biological target: Neu5Ac(a2-3)Gal(b1-3)GlcNAc(b1-2)Man
# How it was run: as §1
# [12] = biological target: Neu5Ac(a2-3)Gal(b1-3)GlcNAc(b1-6)GalNAc
# How it was run: as §1
# [13] = biological target: Neu5Ac(a2-3)Gal(b1-3)[Fuc(a1-4)]GlcNAc
# How it was run: as §1
# [14] = biological target: Neu5Ac(a2-3)Gal(b1-3)[Fuc(a1-4)]GlcNAc(b1-3)Gal(b1-3)[Fuc(a1-4)]GlcNAc
# How it was run: as §1
# [15] = biological target: Neu5Ac(a2-3)Gal(b1-4)GlcNAc(b1-2)[Neu5Ac(a2-3)Gal(b1-4)GlcNAc(b1-6)]Man(a1-6)[Neu5Ac(a2-3)Gal(b1-4)GlcNAc(b1-2)Man(a1-3)][GlcNAc(b1-4)]Man(b1-4)GlcNAc(b1-4)GlcNAc
# How it was run: as §1
# [16] = biological target: Neu5Ac(a2-3)Gal(b1-4)GlcNAc(b1-3)Gal(b1-4)GlcNAc(b1-2)Man(a1-3)[Neu5Ac(a2-3)Gal(b1-4)GlcNAc(b1-3)Gal(b1-4)GlcNAc(b1-2)Man(a1-6)]Man(b1-4)GlcNAc(b1-4)GlcNAc
# How it was run: as §1
# [17] = biological target: Neu5Ac(a2-3)Gal(b1-4)[Fuc(a1-3)]GlcNAc(b1-3)GalNAc
# How it was run: as §1
# [18] = biological target: Neu5Ac(a2-3)Gal6S(b1-4)GlcNAc
# How it was run: as §1
# [19] = biological target: Neu5Ac(a2-3)Gal6S(b1-4)[Fuc(a1-3)]GlcNAc
# How it was run: as §1
# [20] = biological target: Neu5Ac(a2-3)[Neu5Ac(a2-6)]GalNAc
# How it was run: as §1
# [21] = biological target: Neu5Ac(a2-6)Gal(b1-4)GlcNAc(b1-2)Man(a1-3)[GlcNAc(b1-4)][Neu5Ac(a2-6)Gal(b1-4)GlcNAc(b1-2)Man(a1-6)]Man(b1-4)GlcNAc(b1-4)GlcNAc
# How it was run: as §1
# [22] = biological target: Neu5Ac(a2-6)Gal(b1-4)GlcNAc(b1-2)Man(a1-3)[Neu5Ac(a2-6)Gal(b1-4)GlcNAc(b1-2)Man(a1-6)]Man(b1-4)GlcNAc(b1-4)GlcNAc
# How it was run: as §1
# [23] = biological target: Neu5Ac(a2-6)Gal(b1-4)GlcNAc(b1-2)Man(a1-6)[Gal(b1-4)GlcNAc(b1-2)Man(a1-3)]Man(b1-4)GlcNAc(b1-4)GlcNAc
# How it was run: as §1
# [24] = biological target: Neu5Ac(a2-6)Gal(b1-4)GlcNAc(b1-2)[Neu5Ac(a2-6)Gal(b1-4)GlcNAc(b1-4)]Man(a1-3)[GlcNAc(b1-4)][Neu5Ac(a2-6)Gal(b1-4)GlcNAc(b1-2)[Neu5Ac(a2-6)Gal(b1-4)GlcNAc(b1-6)]Man(a1-6)]Man(b1-4)GlcNAc(b1-4)GlcNAc
# How it was run: as §1
# [25] = biological target: Neu5Ac(a2-8)Neu5Ac(a2-3)[GalNAc(b1-4)]Gal(b1-4)Glc
# How it was run: as §1
# [26] = biological target: Neu5Ac9Ac(a2-6)Gal(b1-4)GlcNAc
# How it was run: as §1
# [27] = biological target: Neu5Gc(a2-6)Gal(b1-4)GlcNAc
# How it was run: as §1
binder,measurement,setting,value
B1,glycan array binding signal (z-score),[1],1
same,glycan array binding signal (z-score),[2],2.7
same,glycan array binding signal (z-score),[3],-0.087
same,glycan array binding signal (z-score),[4],0.06
same,glycan array binding signal (z-score),[5],0.585
same,glycan array binding signal (z-score),[6],-0.389
same,glycan array binding signal (z-score),[7],0.161
same,glycan array binding signal (z-score),[8],-0.761
same,glycan array binding signal (z-score),[9],-0.721
same,glycan array binding signal (z-score),[10],-0.72
same,glycan array binding signal (z-score),[11],-0.092
same,glycan array binding signal (z-score),[12],-0.024
same,glycan array binding signal (z-score),[13],-0.597
same,glycan array binding signal (z-score),[14],0.221
same,glycan array binding signal (z-score),[15],-0.75
same,glycan array binding signal (z-score),[16],2.64
same,glycan array binding signal (z-score),[17],2.69
same,glycan array binding signal (z-score),[18],-0.45
same,glycan array binding signal (z-score),[19],-0.559
same,glycan array binding signal (z-score),[20],-0.205
same,glycan array binding signal (z-score),[21],-0.647
same,glycan array binding signal (z-score),[22],-0.41
same,glycan array binding signal (z-score),[23],3.21
same,glycan array binding signal (z-score),[24],-0.533
same,glycan array binding signal (z-score),[25],-0.467
same,glycan array binding signal (z-score),[26],-0.681
same,glycan array binding signal (z-score),[27],2.49
